# According to PubChem BioAssay (EPA / NIEHS):
# Activity calls are given as the source filed them. How the source made its calls: active means hit-call score of the fitted dose curve at least 0.9, where 1 is the maximum; inactive means score below 0.9.
# Columns and labels:
# [1] = read-out: Vascular endothelial growth factor receptor 2 (Homo sapiens) (UniProt P35968); experiment: BSK_4H_VEGFRII: BioMAP Diversity Plus: 4H Assay for Vascular endothelial growth factor receptor 2 (VEGFR2) Biomarker Activity (AID 2283031); settings: primary human endothelial cells (HUVEC); actives raise or lower the signal
# Procedure, shortened: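 HUVEC (human primary), 4H system; 24 h post-dose; VEGFRII by ELISA; bidirectional curve fit vs DMSO baseline; gain or loss of signal scored.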
# [2] = read-out: Vascular cell adhesion molecule 1 (VCAM1), VCAM1 (gene 7412); experiment: BSK_4H_VCAM1: BioMAP Diversity Plus: 4H Assay for Vascular cell adhesion molecule 1 (VCAM1) Biomarker Activity (AID 2283033); settings: primary human endothelial cells (HUVEC); actives raise or lower the signal
# Procedure, shortened: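 Primary human umbilical vein endothelial cells, 4H stimulation system, treated for 24 h; cell-surface VCAM-1 quantified by ELISA. Bidirectional fitting against DMSO; cytotoxicity tracked by SRB total-protein staining in parallel cultures.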
# [3] = read-out: Interferon-gamma inducible Protein 10 (IP10), CXCL10 (gene 3627); experiment: BSK_BE3C_IP10: BioMAP Diversity Plus: BE3C Assay for Interferon-gamma inducible Protein 10 (IP10) Biomarker Activity (AID 2283034); settings: primary human bronchial epithelial cells; actives raise or lower the signal
# Procedure, shortened: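 Primary human bronchial epithelial cells, with IP-10 measured by ELISA 24 hours after chemical dosing. Bidirectional fit against DMSO; cytotoxicity checked by SRB total protein staining in parallel cultures.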
# [4] = read-out: Monokine induced gamma interferon (MIG), CXCL9 (gene 4283); experiment: BSK_BE3C_MIG: BioMAP Diversity Plus: BE3C Assay for Monokine induced gamma interferon (MIG) Biomarker Activity (AID 2283035); settings: primary human bronchial epithelial cells; actives raise or lower the signal;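 further: MIG protein measured by ELISA in BE3C cultures after 24 h of dosing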
# Procedure, shortened: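 ELISA read-out of MIG in human lung bronchial epithelial primary cultures, 24 h post-dosing. Bidirectional curve fit vs DMSO baseline.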
# [5] = read-out: Transforming growth factor beta 1 (TGFb1), TGFB1 (gene 7040); experiment: BSK_BE3C_TGFb1: BioMAP Diversity Plus: BE3C Assay for Transforming growth factor beta 1 (TGFb1) Biomarker Activity (AID 2283036); settings: primary human bronchial epithelial cells; actives raise or lower the signal
# Procedure, shortened: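 Primary human bronchial epithelial cells dosed with chemical; TGF-b1 measured by ELISA 24 h after dosing. Bidirectional curve fitting against DMSO negative control; SRB total-protein staining in parallel cultures gauged cytotoxicity.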
# [6] = read-out: Plasminogen activator inhibitor-1 (PAI1), SERPINE1 (gene 5054); experiment: BSK_BE3C_PAI1: BioMAP Diversity Plus: BE3C Assay for Plasminogen activator inhibitor-1 (PAI1) Biomarker Activity (AID 2283037); settings: primary human bronchial epithelial cells; actives raise or lower the signal
# Procedure, shortened: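 Primary human bronchial epithelial cells (BE3C system) exposed 24 h; PAI-1 quantified by ELISA. Parallel sulforhodamine B staining of total protein flags cytotoxicity. Bidirectional fit versus DMSO.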
# [7] = read-out: urokinase plasminogen activator (uPA), PLAU (gene 5328); experiment: BSK_BE3C_uPA: BioMAP Diversity Plus: BE3C Assay for urokinase plasminogen activator (uPA) Biomarker Activity (AID 2283038); settings: primary human bronchial epithelial cells; actives raise or lower the signal;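 further: uPA protein level quantified by ELISA in cell cultures; uPA read one day after compound addition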
# Procedure, shortened: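 ELISA read-out of uPA in human lung primary bronchial epithelial cultures, 24 h post-dosing. Gain or loss of signal fitted bidirectionally relative to DMSO baseline; cytotoxicity checked in parallel cultures via SRB total protein stain.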
# [8] = read-out: Urokinase-type plasminogen activator receptor (uPAR), PLAUR (gene 5329); experiment: BSK_BE3C_uPAR: BioMAP Diversity Plus: BE3C Assay for Urokinase-type plasminogen activator receptor (uPAR) Biomarker Activity (AID 2283039); settings: primary human bronchial epithelial cells; actives raise or lower the signal;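 on outcome: uPAR protein level measured by ELISA on the cells; cells exposed to compound for one day before measurement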
# Procedure, shortened: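 Primary human bronchial epithelial cells dosed for 24 h; uPAR quantified by ELISA with bidirectional fitting against DMSO. Overt cytotoxicity assessed in parallel cultures by SRB total-protein staining (0.1% SRB, 560 nm).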
# [9] = read-out: Interleukin-6 (IL6), IL6 (gene 3569); experiment: BSK_CASM3C_IL6: BioMAP Diversity Plus: CASM3C Assay for Interleukin-6 (IL6) Biomarker Activity for (AID 2283040); settings: primary human coronary artery smooth muscle cells; actives raise or lower the signal
# [10] = read-out: Tissue plasminogen activator (tPA), PLAT (gene 5327); experiment: BSK_BE3C_tPA: BioMAP Diversity Plus: BE3C Assay for Tissue plasminogen activator (tPA) Biomarker Activity (AID 2283041); settings: primary human bronchial epithelial cells; actives raise or lower the signal;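 further: tPA level quantified by ELISA one day after compound addition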
# Procedure, shortened: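 Primary human bronchial epithelial cells in the BE3C system, exposed to compound for 24 h. tPA was quantified by ELISA; DMSO served as baseline, with gain or loss of signal fitted. Cytotoxicity checked in parallel cultures by SRB total-protein staining.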
# [11] = read-out: Interleukin-8 (IL8), CXCL8 (gene 3576); experiment: BSK_CASM3C_IL8: BioMAP Diversity Plus: CASM3C Assay for Interleukin-8 (IL8) Biomarker Activity (AID 2283042); settings: primary human coronary artery smooth muscle cells; actives raise or lower the signal;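 further: IL-8 protein level quantified by ELISA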
# [12] = read-out: Human Leukocyte Antigen - DR isotype (HLADR), HLA-DRA (gene 3122); experiment: BSK_CASM3C_HLADR: BioMAP Diversity Plus: CASM3C Assay for Human Leukocyte Antigen - DR isotype (HLADR) Biomarker Activity (AID 2283043); settings: primary human coronary artery smooth muscle cells; actives raise or lower the signal;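 further: cell-surface HLA-DR protein level quantified by ELISA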
# [13] = read-out: Macrophage colony-stimulating factor (MCSF), CSF1 (gene 1435); experiment: BSK_CASM3C_MCSF: BioMAP Diversity Plus: CASM3C Assay for Macrophage colony-stimulating factor (MCSF) Biomarker Activity (AID 2283044); settings: primary human coronary artery smooth muscle cells; actives raise or lower the signal;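 further: M-CSF protein amount quantified by ELISA after 24 h exposure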
# [14] = read-out: Low-density lipoprotein receptor (LDLR), LDLR (gene 3949); experiment: BSK_CASM3C_LDLR: BioMAP Diversity Plus: CASM3C Assay for Low-density lipoprotein receptor (LDLR) Biomarker Activity (AID 2283045); settings: primary human coronary artery smooth muscle cells; actives raise or lower the signal;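 further: LDLR protein level on the cell surface quantified by ELISA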
# [15] = read-out: Monocyte Chemoattractant Protein-1 (MCP1), CCL2 (gene 6347); experiment: BSK_CASM3C_MCP1: BioMAP Diversity Plus: CASM3C Assay for Monocyte Chemoattractant Protein-1 (MCP1) Biomarker Activity (AID 2283046); settings: primary human coronary artery smooth muscle cells; actives raise or lower the signal;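 further: MCP-1 level quantified by ELISA 24 h after dosing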
# [16] = BSK_CASM3C_Proliferation: Cell Proliferation Assessment in the BioMAP Diversity Plus: CASM3C Assay (AID 2283047); settings: primary human coronary artery smooth muscle cells;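 further: sulforhodamine B total protein stain as relative cell number at 560 nm; sub-confluent cells exposed 48 h before staining; fitted both ways against DMSO so gain or loss of cell number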
# [17] = read-out: Monokine induced gamma interferon (MIG), CXCL9 (gene 4283); experiment: BSK_CASM3C_MIG: BioMAP Diversity Plus: CASM3C Assay for Monokine induced gamma interferon (MIG) Biomarker Activity (AID 2283048); settings: primary human coronary artery smooth muscle cells; actives raise or lower the signal;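 further: MIG protein level measured by ELISA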
# [18] = read-out: serum amyloid A (SAA), SAA1 (gene 6288); experiment: BSK_CASM3C_SAA: BioMAP Diversity Plus: CASM3C Assay for serum amyloid A (SAA) Biomarker Activity (AID 2283049); settings: primary human coronary artery smooth muscle cells; actives raise or lower the signal;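 further: SAA protein level quantified by ELISA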
# [19] = BSK_CASM3C_SRB: Viability Assessment in the BioMAP Diversity Plus: CASM3C Assay (AID 2283050); settings: primary human coronary artery smooth muscle cells
compound,measurement,setting,value
Clc1nc(Cl)nc(Nc2ccccc2Cl)n1,outcome,[1],inactive
same,outcome,[2],inactive
same,outcome,[3],inactive
same,outcome,[4],inactive
same,outcome,[5],inactive
same,outcome,[6],inactive
same,outcome,[7],inactive
same,AC50,[8],0.293 µM (active)
same,outcome,[9],inactive
same,outcome,[10],inactive
same,outcome,[11],inactive
same,outcome,[12],inactive
same,outcome,[13],inactive
same,outcome,[14],inactive
same,outcome,[15],inactive
same,outcome,[16],inactive
same,outcome,[17],inactive
same,outcome,[18],inactive
same,outcome,[19],inactive
Nc1cnn(-c2ccccc2)c(=O)c1Cl,outcome,[1],inactive
same,outcome,[2],inactive
same,outcome,[4],inactive
same,outcome,[5],inactive
same,outcome,[6],inactive
same,outcome,[7],inactive
same,outcome,[8],inactive
same,outcome,[9],inactive
same,outcome,[10],inactive
same,outcome,[11],inactive
same,outcome,[12],inactive
same,outcome,[13],inactive
same,outcome,[14],inactive
same,outcome,[15],inactive
same,outcome,[16],inactive
same,outcome,[17],inactive
same,outcome,[18],inactive
same,outcome,[19],inactive
CCOc1nc(C(Cl)(Cl)Cl)ns1,outcome,[2],inactive
same,outcome,[4],inactive
same,outcome,[5],inactive
same,outcome,[6],inactive
same,outcome,[7],inactive
same,outcome,[8],inactive
same,outcome,[9],inactive
same,outcome,[10],inactive
same,outcome,[11],inactive
same,outcome,[12],inactive
same,outcome,[13],inactive
same,outcome,[14],inactive
same,outcome,[15],inactive
same,outcome,[16],inactive
same,outcome,[17],inactive
same,outcome,[18],inactive
same,outcome,[19],inactive
CCOP(=O)(OCC)Oc1nc(Cl)c(Cl)cc1Cl,outcome,[1],inactive
same,AC50,[2],26.7 µM (active)
same,AC50,[3],23.9 µM (active)
same,outcome,[4],inactive
same,outcome,[5],inactive
same,outcome,[6],inactive
same,outcome,[7],inactive
same,AC50,[8],9.84 µM (active)
same,outcome,[9],inactive
same,outcome,[10],inactive
same,outcome,[11],inactive
same,outcome,[12],inactive
same,outcome,[13],inactive
same,outcome,[14],inactive
same,outcome,[15],inactive
same,outcome,[16],inactive
same,outcome,[17],inactive
same,outcome,[18],inactive
same,outcome,[19],inactive
CCCN(CC)CC1COC2(CCC(C(C)(C)C)CC2)O1 (configuration not stated),outcome,[1],inactive
same,outcome,[2],inactive
same,outcome,[3],inactive
same,outcome,[4],inactive
same,outcome,[5],inactive
same,outcome,[6],inactive
same,outcome,[7],inactive
same,AC50,[8],1.77 µM (active)
same,outcome,[9],inactive
same,outcome,[10],inactive
same,outcome,[11],inactive
same,outcome,[12],inactive
same,outcome,[13],inactive
same,outcome,[14],inactive
same,outcome,[15],inactive
same,AC50,[16],7.08 µM (active)
same,outcome,[17],inactive
same,outcome,[18],inactive
same,outcome,[19],inactive
CN=C=S,outcome,[1],inactive
same,outcome,[2],inactive
same,outcome,[3],inactive
same,outcome,[4],inactive
same,outcome,[5],inactive
same,outcome,[6],inactive
same,outcome,[7],inactive
same,outcome,[8],inactive
same,outcome,[9],inactive
same,outcome,[10],inactive
same,outcome,[11],inactive
same,outcome,[12],inactive
same,outcome,[13],inactive
same,outcome,[14],inactive
same,outcome,[15],inactive
same,outcome,[16],inactive
same,outcome,[17],inactive
same,outcome,[18],inactive
same,outcome,[19],inactive
N#Cc1c(Cl)cccc1Cl,outcome,[1],inactive
same,outcome,[2],inactive
same,outcome,[4],inactive
same,outcome,[5],inactive
same,outcome,[6],inactive
same,outcome,[7],inactive
same,outcome,[8],inactive
same,outcome,[9],inactive
same,outcome,[10],inactive
same,outcome,[11],inactive
same,outcome,[12],inactive
same,outcome,[13],inactive
same,outcome,[14],inactive
same,outcome,[15],inactive
same,outcome,[16],inactive
same,outcome,[17],inactive
same,outcome,[18],inactive
same,outcome,[19],inactive
CC(C)NC(=O)N1CC(=O)N(c2cc(Cl)cc(Cl)c2)C1=O,outcome,[1],inactive
same,outcome,[2],inactive
same,outcome,[3],inactive
same,outcome,[4],inactive
same,outcome,[5],inactive
same,outcome,[6],inactive
same,outcome,[7],inactive
same,outcome,[8],inactive
same,outcome,[9],inactive
same,outcome,[10],inactive
same,outcome,[11],inactive
same,outcome,[12],inactive
same,outcome,[13],inactive
same,outcome,[14],inactive
same,outcome,[15],inactive
same,outcome,[16],inactive
same,outcome,[17],inactive
same,outcome,[18],inactive
same,outcome,[19],inactive
COc1cc(Cl)c(OC)cc1Cl,outcome,[1],inactive
same,outcome,[2],inactive
same,outcome,[3],inactive
same,outcome,[4],inactive
same,outcome,[5],inactive
same,outcome,[6],inactive
same,outcome,[7],inactive
same,outcome,[8],inactive
same,outcome,[9],inactive
same,outcome,[10],inactive
same,outcome,[11],inactive
same,outcome,[12],inactive
same,outcome,[13],inactive
same,outcome,[14],inactive
same,outcome,[15],inactive
same,outcome,[16],inactive
same,outcome,[17],inactive
same,outcome,[18],inactive
same,outcome,[19],inactive
